High-throughput results: PubChem, National Center for Advancing Translational Sciences (NCATS)
Compounds with a hit are over-represented: about 11% of the library has one in this group of screens.
GoLoco inh red: RGS12 GoLoco-Gai1 interaction inhibition; P63096; Gai1:RGS12 GoLoco peptide FP, rhodamine, 10 min; Potency, µM (titrated, usually from 61.6 µM), actives largely listed as inhibitors; 230,000 tested, 0.44% active; AID 880; active = well fitted inhibition curve with a large enough effect, not every such curve was filed as active; inactive = no such curve, though single readings can be large or run the other way; also: nearly all actives have a fitted effect of over 30% in size
Target sequence (P63096 whole entry, looked up): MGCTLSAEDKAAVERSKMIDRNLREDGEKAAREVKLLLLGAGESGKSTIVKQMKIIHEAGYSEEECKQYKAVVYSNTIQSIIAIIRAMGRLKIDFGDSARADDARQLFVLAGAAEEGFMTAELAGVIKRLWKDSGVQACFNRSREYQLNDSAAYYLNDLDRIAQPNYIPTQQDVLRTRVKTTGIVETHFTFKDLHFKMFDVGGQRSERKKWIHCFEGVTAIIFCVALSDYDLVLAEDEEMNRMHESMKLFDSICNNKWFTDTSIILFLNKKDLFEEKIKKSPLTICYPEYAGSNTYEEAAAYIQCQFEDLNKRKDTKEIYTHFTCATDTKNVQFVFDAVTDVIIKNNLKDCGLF
ALDH1A1 inh: inhibitors of human aldehyde dehydrogenase 1A1 | P00352 | Purified ALDH1A1, NADH fluorescence, propionaldehyde substrate | Potency, µM (doses to about 75.3 µM), usual class: inhibitors | 220,000 tested, 7.3% active | AID 1030; active = well fitted inhibition curve with a large enough effect, not every such curve was filed as active; inconclusive = small, poorly fitted or top-dose-only effect, or another doubt; inactive = no such curve, though single readings can be large or run the other way
PNC inhibitor: blocks assembly of the perinucleolar compartment; 140,000 tested, 3.1% active; activity change (PNC), negative = inhibition, % at 10 µM; PC3M PTB-GFP, PNC prevalence imaging, 16 h; stronger effect = lower value;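 active = readout at or below -70, meaning at least 70% loss of cells showing the perinucleolar compartment, a nuclear body marking cancer cells; inconclusive = readout between -30 and a set limit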
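Read-out is percentage of cells bearing a perinucleolar compartment, from automated 20x imaging of fixed, Hoechst-stained PC3M PTB-GFP cells. Cells were seeded 4 h, then exposed 16 h to compound (23 nl of library stock) in duplicate plates.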
HTT cytoprotect: cytoprotection in Huntington HTT-Q103 PC12 cell model; PC12 HTT-Q103 induced, cytoprotection, ATP luminescence, 40 h; Potency, µM (series often up to 56.4 µM), most hits filed as activators; 230,000 tested, 0.14% active; also: nearly all actives have a fitted effect of over 45% in size
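Cells were plated at 1500 per well in phenol red-free DMEM with 5% equine and 5% calf serum. Tebufenozide (100 nM final) and compounds were added, then ATPlite reagent, and luminescence was read.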
HPGD inh: inhibitors of human 15-hydroxyprostaglandin dehydrogenase (HPGD); P15428; purified HPGD, NADH fluorescence kinetic, PGE2 substrate; Potency, µM, hits mostly inhibitors; 150,000 tested, 4.3% active; AID 894; active = well fitted inhibition curve with a large enough effect, not every such curve was filed as active; inconclusive = small, poorly fitted or top-dose-only effect, or another doubt; inactive = no such curve, though single readings can be large or run the other way
Target sequence (P15428 whole entry, looked up): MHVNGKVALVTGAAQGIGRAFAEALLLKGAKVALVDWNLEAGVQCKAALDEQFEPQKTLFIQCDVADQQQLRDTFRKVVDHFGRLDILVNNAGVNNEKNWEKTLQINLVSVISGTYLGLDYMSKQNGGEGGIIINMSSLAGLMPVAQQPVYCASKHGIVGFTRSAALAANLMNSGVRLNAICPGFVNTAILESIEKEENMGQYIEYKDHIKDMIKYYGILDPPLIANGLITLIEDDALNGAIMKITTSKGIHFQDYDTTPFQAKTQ
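20 nM HPGD preincubated 15 min at room temperature with compound in 50 mM Tris-HCl pH 8, 0.01% Tween 20. Started with 1 mM NAD+ and 30 uM prostaglandin E2; NADH fluorescence (360/450 nm) read 5 times over 30-s intervals, last minus first.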
HTT aggregate: mutant huntingtin aggregation inhibition; PC12 HttQ103-GFP aggregates, Acumen cytometry, 40 h; Potency, µM (highest dose often 46.1 µM), usual class: inhibitors; 220,000 tested, 1.1% active; AID 1688; also: nearly all actives have a fitted effect of over 60% in size
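Using laser scanning cytometry, GFP-positive aggregates were counted after lysis of PC12 cells induced with 100 nM tebufenozide to express HTT exon 1 Q103–GFP. Compounds were tested in titration.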
Each line names hits and unclear results; the compound was inactive in the other large screens. Unless noted, calls follow the shape of the dose curve; as a rule, active = well fitted curve in the direction sought with a large enough effect; inconclusive = small, poorly fitted or top-dose-only effect, or another doubt; inactive = no such curve, though single readings can be large; an effect the other way counts as inactive or inconclusive.

CCOc1cc(/C=N/NC(N)=S)cc(Br)c1OCc1ccccc1C	ALDH1A1 inh 1.3µM (no result: HTT cytoprotect)
COC(=O)C/C=C\[C@@H](C)[C@@H](/C=N\O[C@@H](C)CN1CCCc2nc(C)c(C)cc21)NS(=O)(=O)c1ccc(C)cc1	ALDH1A1 inh inconclusive (no result: GoLoco inh red, PNC inhibitor, HPGD inh, HTT aggregate)
COC(=O)c1ccccc1NC(=O)CNc1cc(Cl)ccc1N1CCOCC1	ALDH1A1 inh 32µM
Cc1sc(NC(=O)CSc2nnc(-c3ccc(F)cc3)o2)c(C#N)c1C	none
CN(C)c1nc(C(=O)NN)nc(N(C)C)n1	ALDH1A1 inh 13µM
COC(=O)c1c(NC(=O)c2ccoc2C)sc2c1CCC2	ALDH1A1 inh inconclusive, PNC inhibitor -109.2, HPGD inh inconclusive
CCOC(=O)CNC(=O)O[C@@H]1Cc2cc(OC)ccc2O[C@H]1c1cccc(OC)c1	HTT cytoprotect inconclusive (no result: PNC inhibitor, HTT aggregate)
Cc1c(C(=O)Nc2ccc3c(c2)CCC3)cccc1[N+](=O)[O-]	ALDH1A1 inh 9.46µM, PNC inhibitor -113.8 (no result: HTT cytoprotect)
COc1cccc(C(=O)N2C(C(=O)O)CSC2c2ccccc2Cl)c1 (centres undefined)	HTT aggregate inconclusive
Cc1ccc(/C=C/C(=O)Nc2ccc([N+](=O)[O-])cc2)o1	ALDH1A1 inh 12µM (no result: GoLoco inh red, HPGD inh)
CCCOc1cccc(NC(=O)c2c(-c3ccccc3)noc2C)c1	ALDH1A1 inh inconclusive, HPGD inh inconclusive, HTT aggregate 6.3µM
COc1cc(CNc2nc(C)c([N+](=O)[O-])c(C)c2C#N)cc(OC)c1	ALDH1A1 inh 4µM, HTT aggregate inconclusive
O=C(COC(=O)CCS(=O)(=O)c1ccc(Cl)cc1)NCCc1ccc(Cl)cc1Cl	PNC inhibitor inconclusive
Oc1c(C=NCc2ccc(F)cc2)[nH]c2ccc(Br)c(Cl)c12	ALDH1A1 inh 4.5µM, HPGD inh inconclusive
O=C1/C(=C/c2ccccc2)SC(=S)N1C1CCS(=O)(=O)C1 (centres undefined)	none (no result: ALDH1A1 inh, PNC inhibitor, HPGD inh)
CCc1cccc2c(C(=O)CSc3nncn3-c3ccc(OC)cc3)c[nH]c12	PNC inhibitor -104
COC(=O)c1cc(C(=O)OC)cc(N2C(=O)CC(Sc3nc(C)cc(C)n3)C2=O)c1 (centres undefined)	ALDH1A1 inh 13µM
O=C1CCCN1CCCNC(=S)Nc1ccccc1Cl	none (no result: PNC inhibitor, HPGD inh)
CCOc1ccc(C)cc1S(=O)(=O)N1CCCCC1	none
O=C(O)CSc1ccc2ccccc2n1	PNC inhibitor inconclusive
CCN(CC)c1ccc(/C=C(/C#N)C(=O)NC(C)C)o1	ALDH1A1 inh 10µM (no result: PNC inhibitor, HPGD inh)
COc1cc(C(=O)Nc2cccc3cccnc23)cc(OC)c1OC	PNC inhibitor inconclusive, HPGD inh inconclusive
CCOc1ccccc1/C=C(/NC(=O)c1ccccc1)C(=O)NC(C)c1ccccc1 (centres undefined)	ALDH1A1 inh inconclusive, PNC inhibitor inconclusive
COc1ccc(NC(=O)N2CCc3nc(-c4ccc(OC)cc4C)c4c(c3C2)CO[C@@H](c2ccccc2)C4)cc1	ALDH1A1 inh 4µM (no result: PNC inhibitor, HTT aggregate)
O=C(CSc1nnc(Nc2ccccc2F)s1)Nc1cccc(S(=O)(=O)N2CCCCC2)c1	ALDH1A1 inh 22µM
CC1(C)Cc2nc3sc4c(SCC(=O)NCc5ccccc5)ncnc4c3cc2CO1	ALDH1A1 inh 7.94µM, PNC inhibitor -112.1
COc1ccccc1C(=O)N1CCN(Cc2nc3cc([N+](=O)[O-])ccc3n2C)CC1	ALDH1A1 inh inconclusive (no result: PNC inhibitor, HPGD inh)
O=C(NCC1CCCO1)c1cc2ccccc2[nH]1 (centres undefined)	PNC inhibitor -123.3, HPGD inh inconclusive
O=C(OCCCCN1C(=O)c2ccccc2C1=O)c1n[nH]c2ccccc12	PNC inhibitor inconclusive, HPGD inh 32µM
O=C(CN1C(=O)S/C(=C\C=C\c2ccccc2)C1=O)Nc1ccc(C(=O)O)cc1	ALDH1A1 inh 13µM (no result: PNC inhibitor, HPGD inh)
O=C(CN1CCOCC1)Nc1nc2ccc(F)cc2s1	none
O=C(c1ccc([N+](=O)[O-])cc1)N1CCc2ccccc2C1	HPGD inh 28µM (no result: HTT cytoprotect)
CCNC(=S)Nc1ccc(Cl)cc1	none
C=C(COC)C1=CCC(C(=O)OC)(C(=O)OC)[C@@H](C[N+](=O)[O-])c2ccccc21	none (no result: PNC inhibitor, HTT aggregate)
CCOC(=O)C1=C(c2ccccc2)ON(C)C1c1ccccc1 (centres undefined)	HTT cytoprotect inconclusive
CCCCOC(=O)Nc1ccc(C)c(Cl)c1	HPGD inh 16µM
Cc1cc(-c2ccco2)n(-c2ccccc2)n1	ALDH1A1 inh 1.4µM, PNC inhibitor inconclusive, HPGD inh 32µM
Cc1c(Nc2cc(N3CCCCCC3)c3nonc3c2[N+](=O)[O-])c(=O)n(-c2ccccc2)n1C	PNC inhibitor inconclusive, HPGD inh 11µM
Cc1ccccc1-n1nnnc1SCC(=O)Nc1ccc(S(=O)(=O)N2CCCC2)cc1	ALDH1A1 inh 4µM, PNC inhibitor inconclusive
Cc1ccc(C(=O)n2nc(-c3ccco3)nc2N)cc1	ALDH1A1 inh inconclusive, PNC inhibitor inconclusive, HPGD inh inconclusive
Cc1ccc(CSc2ncn(-c3ccccc3)n2)cc1	ALDH1A1 inh 16µM, HPGD inh 20µM
COc1ccc(/C=C2\CCCc3c2nc2ccccc2c3C(=O)O)cc1OC	GoLoco inh red 25µM (no result: ALDH1A1 inh, PNC inhibitor, HPGD inh)
Cc1sc2ncn(CC(=O)N3CCCCC3)c(=O)c2c1C	none (no result: PNC inhibitor, HPGD inh)
O=S(=O)(Nc1nc2ccccc2nc1N1CCc2ccccc2C1)c1ccc(Cl)cc1	ALDH1A1 inh inconclusive, HTT aggregate inconclusive
COc1ccc(C(=O)N2CCOCC2)cc1Br	none
CCC(c1nnc(SCC(=O)Nc2cccnc2Cl)n1-c1ccccc1)N(C)C (centres undefined)	none (no result: PNC inhibitor, HPGD inh)
CC(C)(C)OC(=O)NCCCCCc1nnc(SCc2ccccc2)o1	none (no result: ALDH1A1 inh, PNC inhibitor, HPGD inh)
CCSC1=C(C#N)C(c2ccc(C)o2)CC(=O)N1 (centres undefined)	none (no result: ALDH1A1 inh, PNC inhibitor, HPGD inh)
O=C(NN=C1CCCC1)c1cccs1	HPGD inh inconclusive
Cc1cc2cc(CNC(=O)Nc3ccccc3)ccc2[nH]1	none (no result: PNC inhibitor, HPGD inh)
Cc1cc(C)nc(/N=C(\N)Nc2ccc(F)c([N+](=O)[O-])c2)n1	none
